Assay [1] has as its target T1, Aspartate--tRNA(Asp/Asn) ligase (Mycobacterium tuberculosis (strain ATCC 25618 / H37Rv)) (UniProt P9WFW3). Further: in the data most compounds retested in dose-response had high values.
T1 sequence (whole entry): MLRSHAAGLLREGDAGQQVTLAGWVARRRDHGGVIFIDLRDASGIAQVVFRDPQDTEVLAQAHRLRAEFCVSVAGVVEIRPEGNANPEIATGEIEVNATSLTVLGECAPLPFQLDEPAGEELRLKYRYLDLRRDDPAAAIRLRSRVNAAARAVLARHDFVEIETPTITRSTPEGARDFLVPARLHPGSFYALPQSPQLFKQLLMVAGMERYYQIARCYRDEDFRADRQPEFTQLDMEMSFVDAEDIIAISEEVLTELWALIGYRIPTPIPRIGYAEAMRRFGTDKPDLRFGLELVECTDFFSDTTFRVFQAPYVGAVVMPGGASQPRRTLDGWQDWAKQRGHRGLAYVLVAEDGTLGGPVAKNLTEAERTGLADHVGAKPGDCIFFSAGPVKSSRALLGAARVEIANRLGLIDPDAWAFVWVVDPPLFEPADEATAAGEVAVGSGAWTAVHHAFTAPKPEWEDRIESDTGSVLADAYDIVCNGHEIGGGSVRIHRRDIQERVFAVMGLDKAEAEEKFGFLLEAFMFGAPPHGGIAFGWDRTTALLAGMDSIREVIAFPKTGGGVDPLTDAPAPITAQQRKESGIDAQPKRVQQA
Description: Assay for Asp RNA synthetase-1 from Mycobacterium tuberculosis. It counts as functional. More on the design: scale not given: direction of the effect not stated beside the values. The conditions noted are these: 30 µM.

The target of assay [2] is Shiga toxin 2 (Escherichia coli O157:H7) (UniProt P09385+P09386). Description: E. coli 0.157:H7 Shiga Toxin SOP - stx2 screening assay. The assay is classed as functional. More on the design: scale not given: direction of the effect not stated beside the values. The conditions noted are these: 30 µM.

Results on 17 compounds are retold here after ChEMBL document CHEMBL3988442, “University of Dundee, Small-Polar-MMV Screening Library” (2021).

Molecules are shown by their SMILES.

In the case of `CC(C)COCc1cncc2c1CCN(Cc1cnn(C)c1)C2`, the Percent Effect in assay [1] was -0.981%; in assay [2], -36.8%.

Turning to `CSCC(C)(O)CNC(=O)c1ccc(Br)cc1C` (centres undefined), the figures for the Percent Effect in assay [1] and in assay [2] were -3.46% and -16%, respectively.

Regarding `Cn1cc(-c2cnc(N3CCCC3)nc2)cc1C(=O)O`, the Percent Effect in assay [1] was -9.05%; in assay [2], 10.6%.

`O=C(c1ccnnc1)N1CCN2C[C@H](Oc3cccc(F)c3)C[C@H]2C1`: the figures for the Percent Effect in assay [1] and in assay [2] were -0.611% and -1.95%, respectively.

Consider `Cn1cnc2c1CCN(Cc1nc(-c3ccsc3)no1)C2`, for which the Percent Effect in assay [1] is -8.92%; in assay [2], -33%.

With `CCOc1nnc(CN2CCC(N(C)Cc3noc(C)n3)C2)s1` (centres undefined), the values for the Percent Effect in assay [1] and in assay [2] were 5.37% and 24.4%, respectively.

For the compound `Cc1csc(CNC(=O)Nc2cc(C(F)(F)F)c[nH]c2=O)n1`, the values for the Percent Effect in assay [1] and in assay [2] were -5.12% and 8.58%, respectively.

With `Cc1csc(C2CCCCN2C(=O)CN(C)Cc2ccccc2)n1` (centres undefined), the Percent Effect in assay [1] is -3.92%; in assay [2], 8.13%.

Turning to `Cc1nc(CN2CCCC(CCc3c(F)cccc3F)C2)c[nH]1` (centres undefined), the results for the Percent Effect in assay [1] and in assay [2] were -1.36% and -14.3%, respectively.

Turning to `COc1cccc([C@@H]2CN(C(=O)c3ccc(C)cc3O)C[C@H]2C(=O)O)c1`, the Percent Effect in assay [1] was 1.74%; in assay [2], -5.94%.

Turning to `Cc1cc(C[S+]([O-])CC(=O)NCC(C)C)no1` (centres undefined), the Percent Effect in assay [1] is -2.03%; in assay [2] it was 4.91%.

For the compound `Cc1ncc2c(n1)CN(Cc1nnc(-c3occc3C)o1)CC2`, the Percent Effect in assay [1] is 12.2%; in assay [2] it was -43.7%.

Turning to `O=C(NC1CC1)[C@H]1C[C@H]2OCC[C@H]2N(CC2CCOCC2)C1`, the Percent Effect was 4.28% in assay [1] and -17.4% in assay [2].

Consider `Cc1cnn(CC2CN(CC(=O)Nc3sccc3C#N)CCO2)c1` (centres undefined), for which the figures for the Percent Effect in assay [1] and in assay [2] were -2.83% and 27.5%, respectively.

In the case of `CN(C)C(=O)N1C[C@H]2CN(Cc3cccc(F)c3)C(=O)[C@H]2C1`, the Percent Effect in assay [1] is -2.95%; in assay [2] it was -2.65%.

As to `Cc1cnccc1CN1CC[C@@](C)(O)[C@H](Oc2ccccc2)C1`, the Percent Effect in assay [1] is -5.05%; in assay [2] it was -31%.

Turning to `COc1ncccc1NC(=O)N(Cc1ccc(C)o1)C1CC1`, the Percent Effect is -0.455% in assay [1] and 12.1% in assay [2].
